ELG1 repair inh = qHTS screen for small molecules that inhibit ELG1-dependent DNA repair in human embryonic kidney (HEK293T) cells expressing luciferase-tagged ELG1; AID 504467, 2011; 330,000 tested, 2.3% active; Potency, µM (doses to about 46.1 µM), for inactives: top-dose activity change, negative = inhibition, most hits filed as inhibitors; HEK293T ELG1-luciferase reporter, luminescence, 16 h; DNA damage induced by 5-fluorouridine; further: potency means the concentration at half of the fitted maximal effect; nearly all actives have a fitted effect of over 55% in size
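Overnight (16 hr) co-exposure of 2,000 cells/well to 5-fluorouridine and compound at 37 °C preceded detection. Luciferase was quantified via ONE-Glo luminescence; loss of signal denotes inhibition.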
HT1080 IDH1KD tx = qHTS for induction of synthetic lethality in tumor cells producing 2HG: qHTS for the HT-1080-IDH1KD cell line; HT-1080 IDH1 knockdown viability, ATP luminescence, 48 h; Potency, µM (doses to about 46.1 µM), for inactives: top-dose activity, negative = toxicity, most hits filed as cytotoxic; 360,000 tested, 2% active;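 further: potency means the concentration at half of the fitted maximal effect; 0% = DMSO wells and -100% = cell-free medium wells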
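After a 2 h attachment period, IDH1KD HT-1080 cells took pin-transferred compound for 48 h at 37 °C; ATP-based luminescence after 10 min room-temperature reagent incubation reported viability.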
IL1B secr inh = qHTS for Inhibitors of Inflammasome Signaling: IL-1-beta AlphaLISA Primary Screen; THP-1 LPS/ATP IL-1B secretion, AlphaLISA, 16 h; active compounds read low; activity change, % at 57.5 µM; AID 743279, 2014; 360,000 tested, 4.7% active; in the data active means activity change below about -50%; inconclusive means mostly about -30% to -49%
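Secreted IL-1B measured by AlphaLISA bead assay after 16 h compound exposure of THP-1 cells; compounds (final up to 57.5 uM) added 1 h before LPS (250 ng/mL) and ATP (1.25 mM) stimulation; lower signal means less secretion.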
HT1080-NT tox = qHTS for induction of synthetic lethality in tumor cells producing 2HG: qHTS for the HT-1080-NT fibrosarcoma cell line | HT-1080-NT fibrosarcoma viability, CellTiter-Glo ATP luminescence, 48 h | Potency, µM (doses to about 46.1 µM), without a hit: at the highest dose activity, negative = less viability, hits mostly cytotoxic | 360,000 tested, 1.6% active | AID 686970, 2013;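 further: NT is the 2HG producing partner of a matched IDH1 knockdown line; potency means the concentration at half of the fitted maximal effect; 0% = DMSO-treated cells and -100% = media-only wells without cells; nearly all actives have a fitted effect of over 55% in size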
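A 48-hour cytotoxicity screen used HT-1080-NT cells plated 2 hours before compound delivery. ATP-based CellTiter-Glo luminescence measured viability, normalized to DMSO and no-cell controls.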
TDP1 cell noCPT = qHTS for Inhibitors of human tyrosyl-DNA phosphodiesterase 1 (TDP1): qHTS in cells in absence of CPT; DT40 Tdp1-/- hTDP1 cells, no CPT, ATP luminescence, 48 h; Potency, µM (titrated, usually from 46.2 µM), inactives show at the highest dose activity change, negative = growth inhibition, usual class: inhibitors; 420,000 tested, 15% active; AID 686978, 2013; further: potency means the concentration at half of the fitted maximal effect; nearly all actives have a fitted effect of over 55% in size
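Chicken DT40 Tdp1-/- cells stably complemented with human TDP1 were seeded at 400 cells/well with DMSO in place of 20 nM camptothecin. After compound pinning, cells grew at least 48 hr at 37 °C; viability read by CellTiter-Glo luminescence.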
TDP1 cell CPT = qHTS for Inhibitors of human tyrosyl-DNA phosphodiesterase 1 (TDP1): qHTS in cells in presence of CPT. chicken DT40 Tdp1-/-;hTDP1 cells + 20 nM CPT, ATP luminescence, 48 h. Potency, µM (doses to about 46.2 µM), inactives show top-dose activity change, negative = growth inhibition, hits mostly inhibitors. 420,000 tested, 12% active; further: potency means the concentration at half of the fitted maximal effect; nearly all actives have a fitted effect of over 55% in size
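Chicken DT40 Tdp1-/- cells complemented with human TDP1, 400 cells/well, exposed to compounds plus 20 nM camptothecin for at least 48 h at 37 C; viability read as ATP content by CellTiter-Glo luminescence.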
Starred values were filed as active, the others as inactive; ? = inconclusive; · = not tested or not shown. Rows were chosen to be rich in hits. Some 19% of all compounds tested hit in one or more screens of this group. Unless noted, the call rests on the fitted dose curve; in most records, active means well fitted curve in the direction sought with a large enough effect; inconclusive means small, poorly fitted or top-dose-only effect, or another doubt; inactive means no such curve, though single readings can be large; an effect the other way counts as inactive or inconclusive. Unless noted, on the % scale 0 is the no-effect control and ±100 the full control effect.

SMILES	ELG1 repair inh	HT1080 IDH1KD tx	IL1B secr inh	HT1080-NT tox	TDP1 cell noCPT	TDP1 cell CPT
Cc1nc2sc(-c3ccccc3)cc2c(=O)n1-n1cccc1	?	7%	-63*	1%	?	?
Cc1ccc2scc(N3CCCCC3)c(=O)c2c1	·	·	·	·	4%	9%
O=C(CCNC(=O)C1CCN(S(=O)(=O)c2ccccc2)CC1)Nc1cccc(C(F)(F)F)c1	-1%	-13%	-13	-5%	?	-39%
CC(O)c1nc2ccccc2n1Cc1ccccc1 (stereo not given)	2%	-1%	11	-1%	4%	-18%
CCOc1ccc(NC(=O)c2ccc3nccnc3c2)cc1	4%	-7%	10	0%	?	?
CC(C)(C)NC(=O)C(C1CC1)n1c(=O)c(-c2ccccc2)nc2ccccc21 (stereo not given)	·	10%	-9	17%	?	?
O=C(Cc1ccc(Cl)c(Cl)c1)Nc1ccccc1N1CCCC1	2%	-24%	14	-28%	?	15µM*
CCN(CCO)c1ccc(Nc2cc(-c3ccc(-c4ccccc4)cc3)ncn2)cc1	·	?	-8	?	15µM*	18µM*
COc1ccc(-c2[nH]c(-c3cccc(OC)c3)nc2SCC(=O)NC2CCCC2)cc1	?	?	-23	-22%	23µM*	21µM*
CC(=O)Nc1ccc(S(=O)(=O)N2CCNC(=O)C2)cc1	5%	1%	8	2%	11%	4%
Cc1nc(Cl)sc1C(=O)Nc1ccc(C(F)(F)F)cc1	9%	1%	-65*	2%	-8%	-21%
COc1ccc(NC(=O)CN2CCN(CC(=O)Nc3ccccc3Cl)CC2)cc1Cl	?	-1%	-51*	-1%	12µM*	15µM*
Cc1ccc(OCC(=O)Nc2ccccc2C(=O)OCc2cc(=O)n3ccsc3n2)cc1C	·	·	·	·	-14%	-14%
CCCC(=O)Nc1nnc(S(=O)(=O)N(CC)c2ccccc2)s1	0%	0%	-13	2%	29%	-2%
CC1CCCC(C)N1C(=O)c1cc(-c2ccc3c(c2)OCO3)on1 (stereo not given)	?	-26%	-8	-1%	26µM*	?
Cc1ccc(S(=O)(=O)Nc2ccc(N(C)S(=O)(=O)c3ccc(C)cc3)cc2)cc1	?	?	-28	-30%	?	2%
Cc1noc2ncnc(N3CCN(c4ccc(F)cc4)CC3)c12	?	-1%	7	6%	18µM*	?
COc1ccc(CCC(=O)Nc2ccc(Cl)c(S(=O)(=O)N3CCCC3)c2)cc1	4.6µM*	?	-15	?	?	21µM*
CC(C)Nc1nc(Nc2ccccc2Cl)c2sccc2n1	·	0%	-63*	-25%	23µM*	23µM*
COc1ccc(CCC(C)NC2CCCCCCC2)cc1 (stereo not given)	-20%	?	-73*	?	?	?
Cc1ccc2cc(C#N)c(N3CCCN(C(=O)c4cnccn4)CC3)nc2c1	?	-2%	-9	-1%	?	?
COc1ccccc1N1CCN(S(=O)(=O)c2ccc(NC(C)=O)cc2)CC1	7%	-4%	1	-3%	-27%	-1%
Cc1cc(C(=O)Nc2c(C)n(C)n(-c3ccccc3)c2=O)c2ccccc2n1	-16%	11%	1	14%	9%	1%

Source: PubChem (National Center for Advancing Translational Sciences (NCATS))
